Measurements reported in PubChem BioAssay (NCI).
The panel holds about 79,000 compounds, 15% with a hit somewhere; the sample as a whole holds those more often. A number with no mark means an inactive call. Active and inactive are the calls of the source. Rule as the data show it: active = growth inhibition above about 70%; inactive = the rest.

Key:
[1] = NCI Yeast Anticancer Drug Screen. Data for the rad50 strain (AID 155);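 also: 0% = growth of vehicle-only cultures of the same strain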; conditions: S. cerevisiae rad50 strain growth inhibition, hits give high values
Procedure, shortened: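 Vehicle-treated cultures provide the reference for the growth inhibition reported for compound-exposed, repair-deficient yeast.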

[2] = NCI Yeast Anticancer Drug Screen. Data for the mec2-1 strain (AID 157); conditions: S. cerevisiae mec2-1 strain, hits give high values
Procedure, shortened: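 Test agents were screened against the mec2-1 yeast strain, with defined DNA repair or cell cycle alteration. Growth was scored as inhibition against vehicle-only controls.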

[3] = NCI Yeast Anticancer Drug Screen. Data for the sgs1 mgt1 strain (AID 161);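 also: 0% = growth of cultures given vehicle only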; conditions: S. cerevisiae sgs1 mgt1 strain, hits give high values
Procedure, shortened: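 Mutant yeast exposed to compound; growth scored against vehicle-only wells.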

[4] = NCI Yeast Anticancer Drug Screen. Data for the cln2 rad14 strain (AID 165);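 also: 0% = growth equal to vehicle treated cultures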; conditions: S. cerevisiae cln2 rad14 strain, hits give high values
Procedure, shortened: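 Growth of compound-exposed yeast (cln2 rad14 genotype) measured and expressed as inhibition relative to vehicle.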

[5] = NCI Yeast Anticancer Drug Screen. Data for the bub3 strain (AID 167); conditions: S. cerevisiae bub3 mutant strain, hits give high values
Procedure, shortened: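 Mutant yeast screening strain plus compound; vehicle-treated cultures serve as the 0% inhibition reference.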

[6] = NCI Yeast Anticancer Drug Screen. Data for the mlh1 rad18 strain (AID 175); conditions: S. cerevisiae mlh1 rad18 strain growth inhibition, hits give high values
Procedure, shortened: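 In this whole-cell yeast screen, a strain with altered DNA damage repair is challenged with compound, and its growth is measured against matched vehicle-treated controls.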

[7] = at 5.0 µM (retest, dose inferred, filed as 0.5)
[8] = at 50.0 µM (retest, dose inferred, filed as 5.0)

In the case of `CC(=O)Nc1ccc(O)c(=O)cc1`, the growth inhibition [1, 7] is reported as 18%, the growth inhibition [1, 8] is reported as 96% (active) and the growth inhibition ([1]; at 50.0 µM) is reported as 90.6% (active). The growth inhibition [2, 7] was 42%, the growth inhibition [2, 8] was 97% (active) and the growth inhibition ([2]; at 50.0 µM) was 87.5% (active). For the same compound, the growth inhibition [3, 7] was 27%, the growth inhibition [3, 8] was 96% (active) and the growth inhibition ([3]; at 50.0 µM) was 96.1% (active). The growth inhibition [4, 7] was 16%, the growth inhibition [4, 8] was 93% (active) and the growth inhibition ([4]; at 50.0 µM) was 20.9%. For the same compound, the growth inhibition [5, 7] was 23%, the growth inhibition [5, 8] was 93% (active) and the growth inhibition ([5]; at 50.0 µM) was 53.9%. For the same compound, the growth inhibition [6, 7] was 19%, the growth inhibition [6, 8] was 97% (active) and the growth inhibition ([6]; at 50.0 µM) was 97.2% (active).
In the case of `O=C(Sc1c(-c2ccccc2)c(=O)n(-c2ccccc2)c(=S)n1-c1ccccc1)c1cccs1`, the growth inhibition [1, 7] is reported as 37%, the growth inhibition [1, 8] is reported as 92% (active) and the growth inhibition ([1]; at 50.0 µM) is reported as 72.2% (active). For the same compound, the growth inhibition [2, 7] was 39%, the growth inhibition [2, 8] was 95% (active) and the growth inhibition ([2]; at 50.0 µM) was 73.1% (active). The growth inhibition [3, 7] was 23%, the growth inhibition [3, 8] was 93% (active) and the growth inhibition ([3]; at 50.0 µM) was 77.9% (active). The growth inhibition [4, 7] was 25%, the growth inhibition [4, 8] was 92% (active) and the growth inhibition ([4]; at 50.0 µM) was 56%. For the same compound, the growth inhibition [5, 7] was 47%, the growth inhibition [5, 8] was 95% (active) and the growth inhibition ([5]; at 50.0 µM) was 84% (active). The growth inhibition [6, 7] was 66%, the growth inhibition [6, 8] was 95% (active) and the growth inhibition ([6]; at 50.0 µM) was 77.6% (active).
For `Oc1ccc(CNC2CCCCC2)cc1`, the growth inhibition [1, 7] was -4%, the growth inhibition [1, 8] was 4% and the growth inhibition ([1]; at 50.0 µM) was 70.8% (active). It also gave a growth inhibition [2, 7] of -13%, a growth inhibition [2, 8] of -20% and a growth inhibition ([2]; at 50.0 µM) of 31.2%. The growth inhibition [3, 7] was -5%, the growth inhibition [3, 8] was 10% and the growth inhibition ([3]; at 50.0 µM) was 79.8% (active). It also gave a growth inhibition [4, 7] of -2%, a growth inhibition [4, 8] of -11% and a growth inhibition ([4]; at 50.0 µM) of 50.5%. For the same compound, the growth inhibition [5, 7] was -14%, the growth inhibition [5, 8] was -20% and the growth inhibition ([5]; at 50.0 µM) was 37.4%. For the same compound, the growth inhibition [6, 7] was 1%, the growth inhibition [6, 8] was -25% and the growth inhibition ([6]; at 50.0 µM) was 46.9%.
Work on `OC1(c2ccccc2)CN(CCl)CC(c2ccccc2)O1` (configuration not stated) yielded a growth inhibition [1, 7] of -2%, a growth inhibition [1, 8] of 7% and a growth inhibition ([1]; at 50.0 µM) of -10.6%. For the same compound, the growth inhibition [2, 7] was 0%, the growth inhibition [2, 8] was 2% and the growth inhibition ([2]; at 50.0 µM) was 17.3%. It also gave a growth inhibition [3, 7] of -1%, a growth inhibition [3, 8] of 7% and a growth inhibition ([3]; at 50.0 µM) of 46%. For the same compound, the growth inhibition [4, 7] was 12%, the growth inhibition [4, 8] was 15% and the growth inhibition ([4]; at 50.0 µM) was 10.4%. The growth inhibition [5, 7] was 2%, the growth inhibition [5, 8] was 6% and the growth inhibition ([5]; at 50.0 µM) was 71.8% (active). The growth inhibition [6, 7] was -2%, the growth inhibition [6, 8] was 7% and the growth inhibition ([6]; at 50.0 µM) was 47.4%.
In the case of `CC(C)C1=CC23CCC4C(C)(C(=O)O)CCCC4(C)C2CC1CC3C#N` (configuration not stated), the growth inhibition [1, 7] is reported as 19%, the growth inhibition [1, 8] is reported as 56% and the growth inhibition ([1]; at 50.0 µM) is reported as 98% (active). For the same compound, the growth inhibition [2, 7] was 18%, the growth inhibition [2, 8] was 34% and the growth inhibition ([2]; at 50.0 µM) was 98.5% (active). The growth inhibition [3, 7] was 12%, the growth inhibition [3, 8] was 42% and the growth inhibition ([3]; at 50.0 µM) was 98.5% (active). For the same compound, the growth inhibition [4, 7] was 3%, the growth inhibition [4, 8] was 57% and the growth inhibition ([4]; at 50.0 µM) was 97.1% (active). For the same compound, the growth inhibition [5, 7] was -1%, the growth inhibition [5, 8] was 49% and the growth inhibition ([5]; at 50.0 µM) was 98.5% (active). For the same compound, the growth inhibition [6, 7] was 13%, the growth inhibition [6, 8] was 39% and the growth inhibition ([6]; at 50.0 µM) was 98.2% (active).
For `COc1ccc2nc(N/N=C/c3ccccn3)cc(C)c2c1`, the growth inhibition [1, 7] was 10%, the growth inhibition [1, 8] was 56% and the growth inhibition ([1]; at 50.0 µM) was 98.7% (active). For the same compound, the growth inhibition [2, 7] was -3%, the growth inhibition [2, 8] was 62% and the growth inhibition ([2]; at 50.0 µM) was 98.1% (active). The growth inhibition [3, 7] was 0%, the growth inhibition [3, 8] was 57% and the growth inhibition ([3]; at 50.0 µM) was 99.2% (active). The growth inhibition [4, 7] was 3%, the growth inhibition [4, 8] was 40% and the growth inhibition ([4]; at 50.0 µM) was 96.5% (active). For the same compound, the growth inhibition [5, 7] was 4%, the growth inhibition [5, 8] was 58% and the growth inhibition ([5]; at 50.0 µM) was 98.3% (active). The growth inhibition [6, 7] was 19%, the growth inhibition [6, 8] was 75% (active) and the growth inhibition ([6]; at 50.0 µM) was 99% (active).
In the case of `S=C(Nc1cc(Cl)cc(Cl)c1)SCc1ccccc1`, the growth inhibition [1, 7] is reported as 33%, the growth inhibition [1, 8] is reported as 78% (active) and the growth inhibition ([1]; at 50.0 µM) is reported as 99.1% (active). The growth inhibition [2, 7] was 25%, the growth inhibition [2, 8] was 54% and the growth inhibition ([2]; at 50.0 µM) was 99.5% (active). For the same compound, the growth inhibition [3, 7] was 30%, the growth inhibition [3, 8] was 74% (active) and the growth inhibition ([3]; at 50.0 µM) was 99.2% (active). The growth inhibition [4, 7] was -9%, the growth inhibition [4, 8] was 48% and the growth inhibition ([4]; at 50.0 µM) was 98.7% (active). The growth inhibition [5, 7] was 4%, the growth inhibition [5, 8] was 68% and the growth inhibition ([5]; at 50.0 µM) was 99.2% (active). For the same compound, the growth inhibition [6, 7] was 31%, the growth inhibition [6, 8] was 82% (active) and the growth inhibition ([6]; at 50.0 µM) was 99.3% (active).
In the case of `CCOC(=O)C(=CCC1NCCc2c1[nH]c1ccccc21)C(=O)OCC` (configuration not stated), the growth inhibition [1, 7] is reported as 23%, the growth inhibition [1, 8] is reported as 93% (active) and the growth inhibition ([1]; at 50.0 µM) is reported as 91.2% (active). For the same compound, the growth inhibition [2, 7] was 29%, the growth inhibition [2, 8] was 97% (active) and the growth inhibition ([2]; at 50.0 µM) was 91.7% (active). The growth inhibition [3, 7] was 29%, the growth inhibition [3, 8] was 63% and the growth inhibition ([3]; at 50.0 µM) was 93.5% (active). For the same compound, the growth inhibition [4, 7] was 28%, the growth inhibition [4, 8] was 59% and the growth inhibition ([4]; at 50.0 µM) was 92.2% (active). For the same compound, the growth inhibition [5, 7] was 30%, the growth inhibition [5, 8] was 98% (active) and the growth inhibition ([5]; at 50.0 µM) was 92.4% (active). For the same compound, the growth inhibition [6, 7] was 41%, the growth inhibition [6, 8] was 97% (active) and the growth inhibition ([6]; at 50.0 µM) was 91.6% (active).
For `C1=Cc2ccccc2/C1=C/c1ccccc1`, the growth inhibition [1, 7] was -1%, the growth inhibition [1, 8] was 93% (active) and the growth inhibition ([1]; at 50.0 µM) was 86.3% (active). The growth inhibition [2, 7] was -32%, the growth inhibition [2, 8] was 89% (active) and the growth inhibition ([2]; at 50.0 µM) was 60.6%. The growth inhibition [3, 7] was 1%, the growth inhibition [3, 8] was 97% (active) and the growth inhibition ([3]; at 50.0 µM) was 88% (active). For the same compound, the growth inhibition [4, 7] was -7%, the growth inhibition [4, 8] was 56% and the growth inhibition ([4]; at 50.0 µM) was 61.8%. For the same compound, the growth inhibition [5, 7] was -4%, the growth inhibition [5, 8] was 95% (active) and the growth inhibition ([5]; at 50.0 µM) was 96.7% (active). For the same compound, the growth inhibition [6, 7] was 0%, the growth inhibition [6, 8] was 97% (active) and the growth inhibition ([6]; at 50.0 µM) was 91.2% (active).
